Hits are enriched below; roughly 0.84% of the tested compounds scored in any of these assays.
SRC2 TRFRET art = flags TR-FRET format artefacts in PPARgamma SRC-2 recruitment agonist screen. TR-FRET artefact counter-screen; stronger effect = higher value. actives 0.4% (n = 200,000). AID 1049. TR-FRET ratio at 8 µM; in the data active means TR-FRET ratio above about 2000
PPARg SRC2 recr = agonists of SRC-2 recruitment by human PPARgamma; P37231; PPARgamma LBD-SRC-2 recruitment, biochemical; activation, % at 8 µM; actives 0.34% (n = 200,000);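 further: 0% = vehicle and 100% = reference agonist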
SRC1 TRFRET art = flags TR-FRET format artefacts in PPARgamma SRC-1 recruitment agonist screen. TR-FRET detection artefact counter-screen, emission ratio; stronger effect = higher value. TR-FRET ratio at 8 µM. actives 0.34% (n = 99,000). AID 1051; in the data active means TR-FRET ratio above about 2300
SRC3 TRFRET art = counter-screen for PPARgamma SRC-3 recruitment agonists: TR-FRET artefact | PPARgamma/SRC-3 format; stronger effect = higher value | TR-FRET ratio at 8 µM | actives 0.39% (n = 99,000); in the data active means TR-FRET ratio above about 2000
PPARg SRC3 recr = PPARgamma-driven SRC-3 recruitment agonism; activation, % at 8 µM; P37231; actives 0.26% (n = 200,000); AID 731; biochemical PPARgamma/SRC-3 coactivator recruitment assay; in the data active means activation above about 23%;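 further: 0% = DMSO and 100% = reference agonist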
PPARg SRC-1 ag = PPARgamma-driven SRC-1 recruitment agonism. P37231. PPARgamma-SRC-1 coactivator recruitment biochemical assay. activation, % at 8 µM. actives 0.41% (n = 200,000); in the data active means activation above about 19%;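 further: 0% = DMSO and 100% = reference agonist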
PPARg SRC2 ag = confirmation of agonists of SRC-2 recruitment by human PPARgamma; biochemical SRC-2 recruitment by PPARgamma; activation, % at 8 µM; actives 52% (n = 790); shares compounds with PPARg SRC3 recr;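 further: 0% = vehicle alone and 100% = reference agonist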
PPARg SRC1 ag = human PPARgamma SRC-1 recruitment agonism, confirmation. shares compounds with PPARg SRC3 recr. PPARgamma–SRC-1 coactivator recruitment biochemical assay. activation, % at 8 µM. actives 43% (n = 790). AID 1300; in the data active means activation above about 20%;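 further: 0% = vehicle wells and 100% = reference agonist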
PPARg SRC3 ag = confirmation of agonists of SRC-3 recruitment by human PPARgamma. activation, % at 8 µM. actives 29% (n = 790). shares compounds with PPARg SRC3 recr. biochemical PPARgamma-SRC-3 coactivator recruitment, agonist mode. AID 1301; in the data active means activation above about 24%;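 further: 0% = vehicle wells and 100% = reference agonist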
* marks the source's active call; other numbers are inactive results; / = not tested or not shown. Unless noted, no stated cut-off is given here; in the data, active means activation above about 22%; inactive means the rest.

SMILES	SRC2 TRFRET art	PPARg SRC2 recr	SRC1 TRFRET art	SRC3 TRFRET art	PPARg SRC3 recr	PPARg SRC-1 ag	PPARg SRC2 ag	PPARg SRC1 ag	PPARg SRC3 ag
Cc1c2cc(O)c(=O)cc-2oc2cc(O)c(O)cc12	1651	16	/	/	27*	6	7	7	6
CSc1nnnn1-c1ccc(C(=O)OCC(=O)N2CCOCC2)cc1	1502	-2	/	/	-5	-2	/	/	/
CC(N=C1CC(C)(C)CC(=O)/C1=C(/O)CCCN1C(=O)c2ccccc2C1=O)C(=O)O (stereo not drawn)	1635	2	1865	1558	-4	6	/	/	/
C#CCn1c(=NC(=O)c2ccc(Br)s2)sc2cccc(OC)c21	4015*	30*	/	/	33*	24*	46*	32*	26*
CCn1c(C)nc2cc(C(=O)NNC(=O)CCC3CCCCC3)ccc21	1486	-4	1777	1815	-2	3	/	/	/
CNC(=S)N1N=C(c2ccc(OC)cc2)CC1c1ccc(Cl)cc1Cl (stereo not drawn)	2360*	7	3403*	3446*	16	22*	18	12	12
O=c1c2c(-c3cccs3)csc2ncn1-c1ccccc1	1481	0	/	/	2	-2	/	/	/
Nc1ccccc1-c1n[nH]c(=S)s1	3141*	54*	3590*	3076*	43*	54*	40*	31*	25*
CC(=O)C1=C(C)NC(=O)CC1c1ccc(F)cc1 (stereo not drawn)	1605	9	1812	1619	2	9	/	/	/
Cn1c(=O)c2c(nc(SCC(=O)NCc3ccco3)n2C)n(C)c1=O	1715	15	/	/	4	2	/	/	/
CCC(/C=C1\Sc2ccc(OC)cc2N1CCO)=C\c1sc2ccc(OC)cc2[n+]1CCO	1865	19	2291	1991	19	23*	13	3	8
O=C(Cc1ccccc1)Nc1ccc2c(c1)CCC2	1537	-5	1680	1629	-1	4	/	/	/
Fc1ccc2nc(Nc3nc4cc5c(cc4s3)OCO5)sc2c1	1428	4	1631	1305	-8	-6	/	/	/
CCOc1ccc(NC(=O)Nc2cnccn2)cc1	1340	-3	1925	1613	5	4	/	/	/
N#Cc1cc2c(nc1SCc1ccccc1)CCCCC2	1973*	35*	/	/	9	12	37*	33*	24*
O=C1c2ccccc2C(=O)c2c1ccc(C(=O)N1CCCCC1)c2NCCO	1568	5	/	/	21	21*	13	8	5
Cc1nc(N)sc1C(=O)Nc1ccccc1	1547	-4	/	/	4	2	/	/	/
CC(=O)c1sc(N2CCOCC2)nc1-c1ccccc1	2097*	17	2416*	2416*	27*	33*	37*	28*	24
O=S(=O)(Nc1ncccn1)c1ccc(-n2cnnn2)cc1	1486	-11	1520	1601	-1	2	/	/	/
C=CCn1c(NS(=O)(=O)c2ccccc2)c(S(=O)(=O)c2ccc(C)cc2)c2nc3ccccc3nc21	1450	24*	1803	1561	48*	39*	4	7	10
COc1ccc(Br)cc1-c1nc(CCl)cs1	3230*	62*	3749*	3363*	42*	62*	59*	43*	41*
C=CCOc1c(Cl)cc(CNc2ccc(C)c(Cl)c2)cc1OC	1597	-8	/	/	-10	2	/	/	/
CSc1nnc(-c2ccccc2SC)o1	1917	20	2301	2050	14	22*	19	12	8
C#CCn1c(=NC(=O)c2ccc(Br)s2)sc2cc(NC(C)=O)ccc21	1669	3	1868	1650	7	4	/	/	/
O=C(COC(=O)c1cccnc1)Nc1ccc2c(c1)OCO2	1506	-1	1773	1706	-9	-2	/	/	/
